The campaign covered roughly 1,500 compounds. About 920 (61%) were called active. So high a share suggests a set chosen from earlier hits. The list shows a part of the results. Potency and affinity values are given separately. Values without a mark were called inactive. How the calls were made is not given here.
Experiment: Vero 76 cell cytotoxicity, dose response, cytotoxicity control for VEEV inhibitor project (AID 588719)
Conditions: Vero 76 cells viability, cytotoxicity counter-screen; series mostly up to 25 µM; viability: at the top concentration

SMILES | viability
O=c1oc2ccccc2cc1-c1csc(Nc2ccc(O)cc2)n1 | 68.4%
COc1cccc(NC(=O)c2ncc(Cl)c(Cl)c2Cl)c1 | 84.3%
CCOC(=O)c1ccccc1NC(=O)c1cn(CC)c2nc(C)ccc2c1=O | 91.6%
COc1ccc(CCn2c(-c3ccco3)nc3ccccc3c2=O)cc1OC | 89%
CCOc1ccccc1C(=O)NC(C(=O)OCn1nnc2ccccc2c1=O)C(C)C (configuration not stated) | 87.5%
CCN1CCN(CCCNC(=O)C2CCCN(c3nc4c(C)cc(C)cc4s3)C2)CC1 (configuration not stated) | 91.2%
CCOC(=O)c1c(NC(=O)c2c(-c3ccccc3)noc2C)sc(C)c1-c1ccccc1 | 50.6%
COC(=O)c1c(-c2ccccc2)csc1NC(=O)c1c(-c2ccccc2)noc1C | 61.7%
CCCOc1ccc(C(=O)NNC(=S)NC(=O)c2cc(-c3ccc(Cl)cc3)nc3ccccc23)cc1 | 72%
O=C(/C=C/c1cccc([N+](=O)[O-])c1)c1ccc2c(c1)OCCO2 | 79.3%
CN1C/C(=C/c2ccsc2)C(=O)/C(=C/c2ccsc2)C1 | 94.4%
O=C(CC(=O)N/N=C/c1ccc(F)cc1)N/N=C/c1ccc(F)cc1 | 87.4%
O=C(CSC1CN(C(c2ccccc2)c2ccccc2)C1)N/N=C/c1ccc(Cl)cc1Cl | 102%
NC(=S)NN=C(c1ccc(F)cc1)C1CC1 | 98.5%
CCCCCCCCCCCCCCCC(O)C(N)CO (configuration not stated) | 83.8%
CN1CCN(C(=O)CCN2C(=O)/C(=C\c3ccc(Cl)cc3Cl)SC2=S)CC1 | 88.9%
O=C(N1CCOCC1)N1c2ccccc2Sc2ccccc21 | 75.8%
NC(=O)c1nsc(C(=O)N(c2ccccc2F)C(C(=O)NCc2ccccc2)c2ccc(O)cc2)c1N (configuration not stated) | 76.7%
COC(=O)c1cc2c(N)c(C(=O)c3ccc(Cl)cc3)sc2nc1C(OC)OC | 82.7%
COc1cc2cc(C(=O)N3CC(COS(C)(=O)=O)c4ccc(O)cc43)[nH]c2c(OC)c1OC (configuration not stated) | 35.5%
COC(=O)c1ccc(/C=C2/SC(=S)N(CCC(=O)N3CCOCC3)C2=O)cc1 | 78.4%
O=C(O)c1ccccc1Nc1ccc(OC(F)F)cc1 | 101%
Cc1cc(-c2ccccc2)nc(N2CCN(c3ccccn3)CC2)n1 | 84.5%
COc1cc2[nH]c3c(N4CCN(c5ccccn5)CC4)ncnc3c2cc1OC | 85.7%
Cc1nc2ccccc2nc(C)c1=NOCc1cccc(F)c1 | 71.2%
Cc1ccc2oc(C(F)(F)C(F)F)cc(=O)c2c1 | 96.2%

SMILES | viability
O=C(OCc1cn([C@@H]2C[C@H](c3ccc(Cl)cc3)N(C(=O)c3cccs3)C[C@H]2O)nn1)c1ccccc1 | 83%
COCCNCC(=O)NC12CC3CC(CC(C3)C1)C2 | 86.3%
CC(OCCN(C)C)C(=O)C12CC3CC(CC(C3)C1)C2 (configuration not stated) | 90.7%
Cc1ncc([N+](=O)[O-])n1CC(=O)NCCc1ccccc1 | 95.3%
CC1N(C)c2cc(NC(=O)c3ccco3)c(P(=O)(Nc3ccc([N+](=O)[O-])cc3)N3CCOCC3)cc2C1(C)C (configuration not stated) | 70.7%
CCC(NC(=O)CCCc1ccccc1)c1ccccc1 (configuration not stated) | 91.7%
CCOc1ccc2nc3cc(NCc4ccc(OC)cc4)ccc3c(N)c2c1 | 83.8%
Cc1ccc(NC(=O)C2CCCN2C(=O)OC(C)(C)C)cc1C (configuration not stated) | 87.2%
COc1ccccc1C=NN=C1c2ccccc2-c2ccccc21 | 83.9%
COc1cccc(-c2ccc(NC(=O)C3CCCN(Cc4cnn(C)c4)C3)cc2)c1 (configuration not stated) | 72.5%
COc1cccc(-c2ccc(NC(=O)C3CCCN(Cc4cnn(C)c4C)C3)cc2)c1 (configuration not stated) | 80.3%
O=C1C2CCCN2C(c2ccc(F)cc2)N1c1ccc(Cl)cc1 (configuration not stated) | 79.2%
Cc1cc(NC(=O)c2ccc3nccnc3c2)ccc1Br | 90.1%
C[C@@H]1CCCCO[C@H](CN(C)C(=O)NC2CCCCC2)[C@@H](C)CN([C@H](C)CO)C(=O)c2cc(NC(=O)c3ccccc3)ccc2O1 | 93%
COc1cccc(CNC(=O)c2cc3oc4ccccc4c3n2C)c1OC | 109%
CCC1(c2ccccc2)NC(=S)N(c2ccc(C)cc2)N1 (configuration not stated) | 84%
O=C(COC(=O)CCC(=O)c1ccc(F)cc1)NCc1ccccc1Cl | 101%
O=C(Nc1ccc(C(=O)OC[C@@H]2CCCN3CCCC[C@H]23)cc1)c1cccc(Br)c1 | 90.9%
CCCCC(=O)NC(c1ccc(Cl)cc1Cl)c1ccc2cccnc2c1O (configuration not stated) | 40.8%
CCC(=O)OC1CCC2C3CCC4CC(=O)C=CC4(C)C3CCC12C (configuration not stated) | 85.2%
CNCCNC[C@H](Cc1cccc2ccccc12)NCCc1ccccc1 | 94.2%
Cc1cccc2sc(N(CCCN(C)C)C(=O)c3ccco3)nc12 | 81.4%
CCOC(=O)c1c(C)oc2ccc(OCc3cc(C(=O)OC)oc3C)cc12 | 87.8%
C=C(C)COc1ccc(-c2nc(N)ncc2-c2ccc(Br)cc2)c(O)c1 | 80%
C=CCC1(CCCCC)C(=O)NC(=S)NC1=O | 77.4%
Oc1c(C(Nc2nc3ccccc3s2)c2ccco2)ccc2cccnc12 (configuration not stated) | 43.2%

SMILES | viability
O=CC1=C(c2ccccc2)Oc2ccccc2O1 | 82.1%
Cc1ccc(NC(=O)Nc2ccno2)cc1 | 91.5%
Cc1ccc(S(=O)(=O)c2ccsc2NC(=O)c2ccccc2)cc1 | 92.4%
Cc1cc(N/N=C/c2cccc([N+](=O)[O-])c2)nc(-n2nc(C)cc2C)n1 | 76.6%
CC(C)(C)OC(=O)[C@H](Cc1ccccc1)NC(=O)c1nc[nH]c1C(=O)NC1CCN(C(=O)OC(C)(C)C)CC1 | 75.8%
CC1(C)CC(=O)/C(=N/Nc2ccc(Cl)cc2)CO1 | 87.7%
CN1CCN(c2ccc(NC(=O)c3cccc(OCc4ccccc4)c3)cc2)CC1 | 81%
CCCCOc1ccc(C(=O)Nc2ccc(N3CCN(C)CC3)cc2)cc1 | 89.9%
CCCn1cnc2c(SCc3ccccc3Cl)nc(N)nc21 | 80.5%
O=C(NCCc1csc(-c2cccnc2)n1)c1ccccc1Br | 94.9%
CCN(CC)CCCNC(=O)c1oc2ccc(S(=O)(=O)N3CC(C)CC(C)C3)cc2c1C (configuration not stated) | 95.3%
Cc1ccccc1-c1n[nH]c(=S)n1/N=C/c1c(C)nn(-c2ccccc2)c1C | 87.3%
COc1ccccc1C1N(c2ccc(Cl)cc2)C(=O)C2CCCN21 (configuration not stated) | 82.5%
CNc1nc(Cl)nc2c1ncn2-c1ccccc1 | 81.9%
Cc1cc(=O)[nH]c(N/N=C/c2ccc(OC(=O)c3cccnc3)cc2)n1 | 89%
O=S1(=O)CCC(NC(=S)SCCOc2ccccc2)C1 (configuration not stated) | 74.7%
Nc1[nH]nc2nc(NCc3ccccc3)c3c(c12)CCN(Cc1ccccc1)C3 | 76.5%
Cc1ccc(N2C(=O)NC(=O)/C(=C\C=C\c3ccco3)C2=O)cc1 | 84.2%
CCc1ccc(N2C(=O)NC(=O)/C(=C\C=C\c3ccco3)C2=O)cc1 | 93.4%
Nc1nc(CN2CCN(c3ccccn3)CC2)nc(Nc2ccc(Cl)cc2)n1 | 73.1%
Cc1[nH]c(C)c(S(=O)(=O)N2CCN(c3cccc(C(F)(F)F)c3)CC2)c1C(=O)N1CCCCC1 | 70.3%
COc1ccccc1OCC(=O)Nc1nc2c(s1)CCCC2 | 75.5%
O=C1Nc2cc(C(=O)NCCCN3CCOCC3)ccc2S/C1=C/c1cccc(Cl)c1 | 95%
O=C(NCCCN1CCOCC1)c1ccc(/C=C2\Oc3ccccc3N(Cc3ccccc3F)C2=O)cc1 | 89.8%
COC(=O)c1cc(Cl)c(NC(=O)c2ccc(C(C)(C)C)cc2)cc1OC | 70.6%
COc1cc(NC(=S)N(C)C)c(OC)cc1Cl | 103%

SMILES | viability
CCc1ccc(-c2cc3c(=O)n(CC(=O)NCCCN4CCN(CC)CC4)nc(C)n3n2)cc1 | 83.6%
O=C(NC1CC1)C1=C[C@@H](C2CCCCC2)C[C@@H](OCc2ccc(CO)cc2)O1 | 84.6%
NC(=O)C1=C[C@H](C2CCCCC2)C[C@H](OCc2ccc(CO)cc2)O1 | 96%
Cc1cccc(NC(=O)C(C)Sc2nc3ccccc3c(=O)n2CCCN2CCOCC2)c1 (configuration not stated) | 77.5%
CC(=O)C1C2c3ccccc3OC1(C)N=c1s/c(=C/c3cn(C)nc3C)c(=O)n12 (configuration not stated) | 86.7%
O=C(NC1CCN(Cc2ccccc2)CC1)c1ccc(Oc2cc(Cl)cc(Cl)c2)o1 | 102%
O=C(c1ccc(-c2ccccc2)c(F)c1)C1CCCN(CCO)C1 (configuration not stated) | 82.1%
c1ccc(COC(CN2CCCCCC2)CN2CCCCCC2)cc1 | 70.4%
COc1cc2c(cc1OC)C13CCN4CC5=CCOC(CC(=O)O)C(C5CC41)C3N2 (configuration not stated) | 93%
Cc1c(-c2ccc(OCc3ccccc3)cc2)nc2ccccc2c1C(=O)O | 107%
C[C@@H]1CN([C@H](C)CO)C(=O)CCCn2nncc2CO[C@@H]1CN(C)C(=O)Nc1ccc(N2CCCCC2)cc1 | 96.2%
COc1cccc(/C=C/c2n[nH]c(=O)c(C#N)c2C)c1 | 70.6%
CC(C)CN(C(=O)COC(=O)/C=C/c1ccc(Cl)c(Cl)c1)c1c(N)n(Cc2ccccc2)c(=O)[nH]c1=O | 74.3%
O=C1C2C3C=CC(C4CC34)C2C(=O)N1CCCCN1CCN(c2ccc(F)cc2)CC1 (configuration not stated) | 72.1%
Cc1ccc(NC(=O)c2ccc(CN3CCN(C)CC3)cc2)cc1Nc1nccc(-c2cccnc2)n1 | 72%
COc1ccc(-c2cc(-c3ccc(F)cc3)nc(N3CCN(C)CC3)n2)cc1 | 84.9%
COCC(C)n1c(SCc2cc(=O)n3cc(C)ccc3n2)nc2ccccc2c1=O (configuration not stated) | 81.7%
Cc1ccc2oc(=O)c3cnn(CC(=O)Nc4ccccc4N4CCN(C)CC4)c3c2c1 | 82.2%
Cc1cccc(NC(=O)CSc2nc3ccccc3nc2N2CCCC2)c1 | 74.6%
CC(=O)c1cccc(NC(=O)/C=C/c2ccc([N+](=O)[O-])s2)c1 | 88%
COc1cc(NC(=O)c2ccc(-c3cccc([N+](=O)[O-])c3)o2)ccc1NC(=O)C(C)C | 82.7%
COc1ccc(C(Nc2cccc([N+](=O)[O-])c2)P(=O)(OC(C)C)OC(C)C)cc1 (configuration not stated) | 93.5%
O=C1c2cccc3cc([N+](=O)[O-])cc(c23)C(=O)N1c1ccccc1O | 81.5%
CCCNC(=O)N1CCN(c2nc(C(C)C)c3c(c2C#N)CC(C)(C)OC3)CC1 | 76%

— PubChem BioAssay AID588719 (Southern Research Specialized Biocontainment Screening …, 2011)
